# Laboratory results as given in PubChem BioAssay (Tox21).
# Several values for one entry are separate records, joined by “and”; a condition that tells them apart may be missing. Equal entries are not always repeated. Results filed as inconclusive are left out. Entries that show only a call come without a potency. More than one record can exist for a structure, and the calls need not agree. Activity calls are given as the source filed them. Unless noted, calls come from the whole dose curve; as a rule, active = well fitted curve in the direction sought with a large enough effect in the repeat runs; inconclusive = weak or mixed curves; inactive = no such curve, though single readings can be large; an effect the other way counts as inactive or inconclusive.
# Key:
# [1] = molecular target: Acetylcholinesterase (Homo sapiens) (UniProt P22303); test: Acetylcholinesterase (AChE) small molecule antagonists: colormetric cell-based qHTS assay (AID 1347395; calls by dose curve; note: nearly all actives have a fitted effect of over 30% in size; note: potency is the fitted concentration of half-maximal effect)
# Procedure, shortened: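 Endogenous AChE of human neuroblastoma SH-SY5Y cells was measured with an Ellman-type DTNB/acetylthiocholine mix. Compound pretreatment lasted 30 min at 37 C; substrate reaction ran 90 min at 37 C.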
# [2] = molecular target: Acetylcholinesterase (Homo sapiens) (UniProt P22303); test: Acetylcholinesterase (AChE) small molecule antagonists: enzyme-based qHTS assay (AID 1347397; calls by dose curve; note: nearly all actives have a fitted effect of over 55% in size; note: potency is the fitted concentration of half-maximal effect); conditions: Potency: AChE enzyme activity inhibition
# Procedure, shortened: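 First, recombinant human AChE (50 mU/mL as dispensed) received test compound or DMSO. Second, plates stood 30 min at room temperature. Third, DTNB and acetylthiocholine were added, followed by 10 min at room temperature and colorimetric detection.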
# [3] = molecular target: Acetylcholinesterase (Homo sapiens) (UniProt P22303); test: Acetylcholinesterase (AChE) small molecule antagonists: enzyme-based qHTS assay with human liver microsomes (AID 1347399; calls by dose curve; note: nearly all actives have a fitted effect of over 60% in size; note: potency is the fitted concentration of half-maximal effect); conditions: Potency: qHTS inhibition
# Procedure, shortened: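 Recombinant human AChE (50 mU/mL in the enzyme mix) and human liver microsomes (0.25 mg/mL final) were preincubated with compound and NADPH (0.25 mg/mL final) for 30 min at 37 C. Acetylthiocholine/DTNB was then added; thiocholine was read colorimetrically after 10 min at room temperature.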
# [4] = molecular target: Cytochrome P450 2D6 (Homo sapiens) (UniProt P10635); test: Cytochrome P450 Family 2 Subfamily D Member 6 (CYP2D6) small molecule antagonists: luciferase reporter qHTS assay (AID 1671196); note: nearly all actives have a fitted effect of over 50% in size; note: potency is the fitted concentration of half-maximal effect
# Procedure, shortened: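 Luminogenic proluciferin substrate, CYP2D6 enzyme; 10 min RT preincubation with compound, NADPH regeneration system added, 1 h RT. Stop/detection reagent, 20 min RT, luminescence read (RLU). Signal proportional to CYP activity.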
# [5] = molecular target: Cytochrome P450 2C19 (Homo sapiens) (UniProt P33261); test: Cytochrome P450 Family 2 Subfamily C Member 19 (CYP2C19) small molecule antagonists: luciferase reporter qHTS assay (AID 1671197); note: nearly all actives have a fitted effect of over 65% in size; note: potency is the fitted concentration of half-maximal effect
# Procedure, shortened: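 Inhibition of CYP2C19 was scored from loss of luminescence in a P450-Glo proluciferin substrate assay, NADPH-started and run 1 h at 37C, with ketoconazole as positive control.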
# [6] = molecular target: Cytochrome P450 1A2 (Homo sapiens) (UniProt P05177); test: Cytochrome P450 Family 1 Subfamily A Member 2 (CYP1A2) small molecule antagonists: luciferase reporter qHTS assay (AID 1671199); note: nearly all actives have a fitted effect of over 50% in size; note: potency is the fitted concentration of half-maximal effect
# Procedure, shortened: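 Luminescence readout (relative luminescence units) after luciferin detection reagent, 20 min RT. Preceded by 1 h room-temperature CYP1A2 reaction with NADPH regeneration solution following 10 min compound preincubation with enzyme and proluciferin substrate. Furafylline positive control.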
# [7] = molecular target: Voltage-gated inwardly rectifying potassium channel KCNH2 (Homo sapiens) (UniProt Q12809); test: Human Ether-a-go-go-Related Gene (hERG) channel small molecule antagonists: fluorescence cell-based qHTS assay (AID 1671200);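 note: hERG-expressing U2OS cells given a thallium stimulus after FluxOR II dye loading; series mostly up to about 77 µM; nearly all actives have a fitted effect of over 50% in size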
# Procedure, shortened: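 Quantitative HTS in hERG-U2OS cells: thallium entry through the channel reports activity, read as continuous 480/540 nm fluorescence over 2 min after stimulus addition.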
# [8] = molecular target: Cytochrome P450 3A4 (Homo sapiens) (UniProt P08684); test: Cytochrome P450 Family 3 Subfamily A Member 4 (CYP3A4) small molecule antagonists: luciferase reporter qHTS assay (AID 1671201); note: nearly all actives have a fitted effect of over 50% in size; note: potency is the fitted concentration of half-maximal effect
# Procedure, shortened: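 Inhibition of CYP3A4 is measured as loss of light: the enzyme converts a proluciferin substrate to luciferin, detected luminescently. Reaction ran 1 h at room temperature with NADPH regeneration after a 10 min compound preincubation.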
# [9] = molecular target: Acetylcholinesterase (Homo sapiens) (UniProt P22303); test: Acetylcholinesterase (AChE) small molecule antagonists: fluorescence cell-based qHTS assay (AID 1347398; calls by dose curve; note: nearly all actives have a fitted effect of over 50% in size; note: potency is the fitted concentration of half-maximal effect); conditions: Potency: AChE activity
# Procedure, shortened: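 Homogeneous quantitative HTS format. SH-SY5Y cells seeded at 2,000 per well settle overnight at 37 C. Compound pretreatment runs 30 min (37 C, 5% CO2); substrate/probe mix then reacts 40 min at RT before reading 490/520 nm.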
# [10] = molecular target: Cytochrome P450 2C9 (Homo sapiens) (UniProt P11712); test: Cytochrome P450 Family 2 Subfamily C Member 9 (CYP2C9) small molecule antagonists: luciferase reporter qHTS assay (AID 1671198); note: nearly all actives have a fitted effect of over 50% in size; note: potency is the fitted concentration of half-maximal effect
# Procedure, shortened: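 Enzyme-substrate mix preincubated with compound 10 min at room temperature; reaction started with NADPH regeneration solution, 1 h 37C. Luminescent luciferin product read after 20 min detection reagent.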
# Chain of Cytochrome P450 2C9 (Homo sapiens) (P11712 whole entry, looked up): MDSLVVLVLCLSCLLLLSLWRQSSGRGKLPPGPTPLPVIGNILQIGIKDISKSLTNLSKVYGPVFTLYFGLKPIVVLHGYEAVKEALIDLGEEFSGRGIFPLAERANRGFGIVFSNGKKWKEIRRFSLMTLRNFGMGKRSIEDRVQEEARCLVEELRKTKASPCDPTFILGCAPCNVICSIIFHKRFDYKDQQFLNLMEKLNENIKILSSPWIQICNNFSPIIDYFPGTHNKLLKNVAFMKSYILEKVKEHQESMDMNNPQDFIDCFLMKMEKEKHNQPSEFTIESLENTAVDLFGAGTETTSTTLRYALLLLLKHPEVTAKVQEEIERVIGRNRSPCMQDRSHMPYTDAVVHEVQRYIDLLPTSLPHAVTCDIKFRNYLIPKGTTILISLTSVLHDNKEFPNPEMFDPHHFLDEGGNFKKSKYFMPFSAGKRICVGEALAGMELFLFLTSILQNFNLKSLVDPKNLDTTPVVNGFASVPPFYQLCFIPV
# Chain of Acetylcholinesterase (Homo sapiens) (P22303 whole entry, looked up): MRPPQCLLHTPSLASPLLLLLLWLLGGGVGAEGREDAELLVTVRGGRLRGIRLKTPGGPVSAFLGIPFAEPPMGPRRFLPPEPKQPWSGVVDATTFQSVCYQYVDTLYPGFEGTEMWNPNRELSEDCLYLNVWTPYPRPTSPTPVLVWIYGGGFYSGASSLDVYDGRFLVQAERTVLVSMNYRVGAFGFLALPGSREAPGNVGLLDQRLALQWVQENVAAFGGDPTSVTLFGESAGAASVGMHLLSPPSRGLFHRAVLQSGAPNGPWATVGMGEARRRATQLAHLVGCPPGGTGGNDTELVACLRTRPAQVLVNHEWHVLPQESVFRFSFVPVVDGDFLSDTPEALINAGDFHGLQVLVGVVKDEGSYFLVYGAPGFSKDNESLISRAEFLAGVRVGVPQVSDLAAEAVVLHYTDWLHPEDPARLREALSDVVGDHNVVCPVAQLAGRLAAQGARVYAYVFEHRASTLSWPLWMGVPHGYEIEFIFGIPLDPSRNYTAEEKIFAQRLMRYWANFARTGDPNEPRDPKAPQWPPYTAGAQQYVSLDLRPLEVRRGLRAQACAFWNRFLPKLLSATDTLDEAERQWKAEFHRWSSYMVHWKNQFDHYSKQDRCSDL
# Chain of Cytochrome P450 3A4 (Homo sapiens) (P08684 whole entry, looked up): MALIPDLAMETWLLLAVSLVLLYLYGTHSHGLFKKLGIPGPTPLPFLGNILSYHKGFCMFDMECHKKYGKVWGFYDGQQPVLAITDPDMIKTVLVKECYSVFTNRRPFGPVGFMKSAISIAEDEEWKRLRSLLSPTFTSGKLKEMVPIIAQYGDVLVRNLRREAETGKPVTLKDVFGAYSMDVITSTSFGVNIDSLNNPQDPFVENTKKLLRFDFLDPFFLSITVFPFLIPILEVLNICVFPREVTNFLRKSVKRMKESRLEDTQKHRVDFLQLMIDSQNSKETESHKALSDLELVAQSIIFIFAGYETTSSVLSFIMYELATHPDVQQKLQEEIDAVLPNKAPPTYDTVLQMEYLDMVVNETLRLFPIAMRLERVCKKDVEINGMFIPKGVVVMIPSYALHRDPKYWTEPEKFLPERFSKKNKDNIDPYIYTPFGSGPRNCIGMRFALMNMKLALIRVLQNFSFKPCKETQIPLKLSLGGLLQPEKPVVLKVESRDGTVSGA
# Chain of Cytochrome P450 2C19 (Homo sapiens) (P33261 whole entry, looked up): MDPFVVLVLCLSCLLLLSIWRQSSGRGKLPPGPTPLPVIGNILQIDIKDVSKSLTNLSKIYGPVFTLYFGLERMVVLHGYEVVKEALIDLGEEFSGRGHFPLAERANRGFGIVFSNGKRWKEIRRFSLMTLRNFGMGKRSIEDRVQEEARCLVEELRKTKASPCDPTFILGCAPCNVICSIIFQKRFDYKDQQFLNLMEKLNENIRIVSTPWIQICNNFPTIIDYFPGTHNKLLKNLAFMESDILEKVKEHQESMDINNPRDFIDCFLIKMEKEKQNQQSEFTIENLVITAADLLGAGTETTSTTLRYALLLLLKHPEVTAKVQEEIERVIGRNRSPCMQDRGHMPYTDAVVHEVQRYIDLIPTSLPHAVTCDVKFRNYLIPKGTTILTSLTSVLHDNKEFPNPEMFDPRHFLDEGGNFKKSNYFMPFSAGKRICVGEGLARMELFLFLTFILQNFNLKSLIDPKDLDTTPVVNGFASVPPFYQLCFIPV
# Chain of Voltage-gated inwardly rectifying potassium channel KCNH2 (Homo sapiens) (Q12809 whole entry, looked up): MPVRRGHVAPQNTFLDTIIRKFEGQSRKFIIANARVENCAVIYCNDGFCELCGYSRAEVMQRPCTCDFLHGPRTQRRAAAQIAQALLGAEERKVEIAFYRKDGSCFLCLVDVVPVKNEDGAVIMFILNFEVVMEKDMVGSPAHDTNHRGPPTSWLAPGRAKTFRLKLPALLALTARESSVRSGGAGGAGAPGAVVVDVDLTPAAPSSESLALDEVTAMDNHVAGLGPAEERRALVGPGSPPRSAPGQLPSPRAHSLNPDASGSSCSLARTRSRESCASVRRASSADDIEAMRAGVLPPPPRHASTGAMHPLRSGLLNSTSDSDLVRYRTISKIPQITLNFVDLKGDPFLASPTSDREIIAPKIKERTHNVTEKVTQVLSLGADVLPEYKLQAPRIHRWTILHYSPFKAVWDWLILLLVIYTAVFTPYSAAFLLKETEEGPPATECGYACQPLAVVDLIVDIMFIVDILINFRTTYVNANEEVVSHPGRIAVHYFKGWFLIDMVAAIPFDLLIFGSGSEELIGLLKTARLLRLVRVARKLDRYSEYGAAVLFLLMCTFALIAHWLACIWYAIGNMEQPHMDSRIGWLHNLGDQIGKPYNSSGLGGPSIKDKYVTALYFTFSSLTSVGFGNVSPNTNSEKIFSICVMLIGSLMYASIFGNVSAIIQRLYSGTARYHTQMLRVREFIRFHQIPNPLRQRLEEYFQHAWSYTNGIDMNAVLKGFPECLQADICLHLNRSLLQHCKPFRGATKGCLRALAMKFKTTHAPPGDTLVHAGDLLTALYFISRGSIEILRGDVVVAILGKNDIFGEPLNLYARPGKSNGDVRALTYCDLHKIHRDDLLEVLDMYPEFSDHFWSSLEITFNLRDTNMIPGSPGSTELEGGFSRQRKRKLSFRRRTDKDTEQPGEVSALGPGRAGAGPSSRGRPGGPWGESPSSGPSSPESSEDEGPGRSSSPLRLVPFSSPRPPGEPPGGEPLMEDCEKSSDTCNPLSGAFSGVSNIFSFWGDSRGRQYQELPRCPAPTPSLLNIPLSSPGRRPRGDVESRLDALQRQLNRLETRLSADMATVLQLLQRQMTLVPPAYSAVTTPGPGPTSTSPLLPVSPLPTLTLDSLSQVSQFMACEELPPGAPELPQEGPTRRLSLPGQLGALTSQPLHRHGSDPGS
# Chain of Cytochrome P450 1A2 (Homo sapiens) (P05177 whole entry, looked up): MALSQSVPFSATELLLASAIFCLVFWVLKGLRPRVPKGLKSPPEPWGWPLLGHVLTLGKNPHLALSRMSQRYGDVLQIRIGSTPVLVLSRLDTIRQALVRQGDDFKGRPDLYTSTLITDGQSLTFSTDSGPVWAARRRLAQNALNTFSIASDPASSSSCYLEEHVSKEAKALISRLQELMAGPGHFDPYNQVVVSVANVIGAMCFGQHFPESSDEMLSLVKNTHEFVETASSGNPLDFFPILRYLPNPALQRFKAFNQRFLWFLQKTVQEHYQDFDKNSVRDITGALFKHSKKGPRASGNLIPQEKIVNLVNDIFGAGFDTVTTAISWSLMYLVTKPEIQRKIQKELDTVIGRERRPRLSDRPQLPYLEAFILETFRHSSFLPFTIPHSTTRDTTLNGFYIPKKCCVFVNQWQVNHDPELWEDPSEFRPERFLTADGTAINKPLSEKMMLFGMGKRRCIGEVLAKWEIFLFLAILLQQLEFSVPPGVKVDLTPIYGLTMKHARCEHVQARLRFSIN
# Chain of Cytochrome P450 2D6 (Homo sapiens) (P10635 whole entry, looked up): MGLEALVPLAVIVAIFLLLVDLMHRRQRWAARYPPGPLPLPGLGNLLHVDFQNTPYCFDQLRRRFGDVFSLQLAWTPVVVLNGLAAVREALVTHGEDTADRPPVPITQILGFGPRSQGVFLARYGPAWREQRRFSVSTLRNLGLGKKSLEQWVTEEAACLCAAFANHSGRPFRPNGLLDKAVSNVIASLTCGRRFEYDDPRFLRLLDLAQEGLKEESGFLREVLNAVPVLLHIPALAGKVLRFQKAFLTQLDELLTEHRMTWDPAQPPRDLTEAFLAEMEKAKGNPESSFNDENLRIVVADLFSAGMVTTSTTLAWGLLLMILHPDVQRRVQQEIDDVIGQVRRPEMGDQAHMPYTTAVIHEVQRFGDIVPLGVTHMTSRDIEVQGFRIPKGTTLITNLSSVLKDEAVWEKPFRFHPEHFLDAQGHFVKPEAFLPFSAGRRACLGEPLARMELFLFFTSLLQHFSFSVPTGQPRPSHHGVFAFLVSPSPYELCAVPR
SMILES,Potency [1],Potency [2],Potency [3],Potency [4],Potency [5],Potency [6],Potency [7],Potency [8],Potency [9],Potency [10]
O=S(=O)(O)OOS(=O)(=O)O,inactive,inactive,inactive,inactive,inactive,31.6 µM (active) and inactive,inactive,inactive,–,–
CNC(=O)O/N=C/C(C)(C)S(C)=O (stereo not drawn),322 nM (active) and 354 nM (active),572 nM (active) and 316 nM (active),2.87 µM (active) and 2.51 µM (active),inactive,–,inactive,inactive,inactive,–,–
c1ccc2c(c1)CCCC2,inactive,–,inactive,7.25 µM (active) and inactive,–,inactive,inactive,inactive,inactive,inactive
CN1C(=O)CCS(=O)(=O)C1c1ccc(Cl)cc1 (stereo not drawn),inactive,–,inactive,inactive,28.3 µM (active),–,inactive,inactive,inactive,–
COc1nc(NC(C)C)nc(NC(C)C)n1,inactive,–,inactive,inactive,–,31.8 µM (active) and 28.3 µM (active),inactive,inactive,inactive,inactive
CC(C)c1cccc(C(C)C)c1O,inactive,–,inactive,–,–,–,inactive,–,inactive,–
CC[N+](=O)[O-],inactive,inactive,inactive,inactive,–,inactive,inactive,inactive,–,inactive
Cc1ccc(N=C=O)cc1N=C=O,inactive,inactive,inactive,40.9 µM (active) and 11.2 µM (active) and inactive,–,36.5 µM (active) and 35.5 µM (active),inactive,5.78 µM (active) and 2.82 µM (active) and inactive,–,36.5 µM (active) and 25.1 µM (active) and 79.6 µM (active)
CNC(=O)O/N=C(\SC)C(=O)N(C)C,1.55 µM (active) and 1.42 µM (active),–,12.3 µM (active) and 20 µM (active),30.9 µM (active) and 28.2 µM (active),34.6 µM (active) and 28.2 µM (active),inactive,inactive,inactive,489 nM (active) and 632 nM (active),–
CCOP(=S)(OCC)Oc1ccc([N+](=O)[O-])cc1,64.1 µM (active) and 13.8 µM (active),–,905 nM (active) and 616 nM (active),–,–,1.02 µM (active) and 976 nM (active),–,2.27 µM (active) and 2.75 µM (active),71.9 µM (active) and 15.5 µM (active),–
COC(=O)Nc1cccc(OC(=O)Nc2cccc(C)c2)c1,inactive,inactive,inactive,inactive,–,7.1 µM (active) and 17.8 µM (active),inactive,inactive,–,inactive
O=C(O)CCCc1ccc(N(CCCl)CCCl)cc1,inactive,inactive,inactive,inactive,–,inactive,inactive,inactive,–,–
O=[N+]([O-])c1ccc(Cl)cc1,inactive,–,inactive,inactive,inactive,inactive,inactive,inactive,inactive,inactive
Nc1cc(Cl)cc(Cl)c1,inactive,–,inactive,inactive,inactive,21.6 µM (active) and 28.3 µM (active),inactive,–,inactive,–
CNc1cnn(-c2cccc(C(F)(F)F)c2)c(=O)c1Cl,inactive,–,inactive,inactive,–,5.44 µM (active) and 10 µM (active),inactive,34.3 µM (active),inactive,–
CCOC(=O)CC(SP(=O)(OC)OC)C(=O)OCC (stereo not drawn),3.02 µM (active) and 3.56 µM (active),–,60.2 µM (active) and 56.4 µM (active),inactive,–,75.8 µM (active) and 71 µM (active),inactive,inactive,954 nM (active) and 1.42 µM (active),–
Cc1cccc(C)c1NC(=O)CN1CCCC1=O,inactive,–,inactive,inactive,–,inactive,inactive,inactive,inactive,inactive
Nc1cccc(Cl)c1,inactive,–,inactive,inactive,40.4 µM (active) and inactive,40.4 µM (active) and inactive,inactive,inactive,inactive,–
O=[N+]([O-])c1ccc(Cl)c(Cl)c1,inactive,–,inactive,inactive,71.1 µM (active) and inactive,inactive and 22.4 µM (active),inactive,inactive,inactive,–
OCC(O)CCl (stereo not drawn),inactive,–,inactive,inactive,79.6 µM (active) and inactive,–,inactive,inactive,inactive,inactive
CC(=O)C1CCOC1=O (stereo not drawn),inactive,–,inactive,inactive,inactive,inactive,inactive,inactive,inactive,inactive
ClCCOCCCl,inactive,inactive,inactive,inactive,–,inactive,inactive,inactive,–,inactive
Cc1cccc(N)c1,inactive,–,inactive,31.8 µM (active) and inactive,–,31.8 µM (active) and inactive and 31.7 µM (active),inactive,3.18 µM (active) and inactive,–,–
Oc1ccc(Cl)cc1,–,–,–,–,–,–,inactive,–,–,–
NNc1ccccc1,–,–,–,–,–,–,inactive,–,–,39.5 µM (active) and 39.8 µM (active) and 50.2 µM (active)
O=P1(NCCCl)OCCCN1CCCl (stereo not drawn),–,–,–,–,–,–,inactive,–,–,–
C[C@]12CC[C@H](O)CC1=CC[C@@H]1[C@@H]2CC[C@]2(C)C(=O)CC[C@@H]12,inactive,–,inactive,inactive,–,inactive,–,inactive,–,44.8 µM (active) and 31.7 µM (active) and 19.5 µM (active)

SMILES,Potency [1],Potency [2],Potency [3],Potency [4],Potency [5],Potency [6],Potency [7],Potency [8],Potency [9],Potency [10]
CNC(=O)O/N=C/C(C)(C)SC,–,–,–,inactive,–,inactive,inactive,inactive,–,–
COP(=S)(OC)SCN1C(=O)c2ccccc2C1=O,71.5 µM (active) and 39.9 µM (active),–,inactive,35.8 µM (active) and 35.6 µM (active) and 15.5 µM (active),–,10.1 µM (active) and 10 µM (active) and 6.92 µM (active),inactive,–,–,–
C[C@H]1C(=O)O[C@@H]2CCN3CC=C(COC(=O)[C@](C)(O)[C@]1(C)O)[C@H]23,inactive,–,inactive,inactive and 30.9 µM (active),–,inactive,inactive,inactive,–,inactive
Nc1ncc([N+](=O)[O-])s1,inactive,–,inactive,inactive,71.6 µM (active) and 50.2 µM (active),–,inactive,inactive,–,63.3 µM (active)
[N-]=[N+]=CC(=O)OC[C@H](N)C(=O)O,inactive,–,inactive,inactive and 30.9 µM (active),–,inactive,inactive,inactive,–,inactive
Cc1ccc(N)cc1,–,–,–,5.06 µM (active) and 25.2 µM (active),–,28.4 µM (active) and 30.6 µM (active) and 25.2 µM (active),inactive,inactive,–,–
C=CC#N,inactive,–,inactive,inactive,inactive,inactive,inactive,inactive,–,–
C=CCN=C=S,inactive,–,inactive,inactive,–,inactive,inactive,inactive,–,inactive
C=C(C)C(=O)OCC(CC)CCCC (stereo not drawn),inactive,–,inactive,inactive,–,inactive,inactive,inactive,–,–
Cc1ccccc1N,–,–,–,inactive and 40.7 µM (active),–,inactive and 36.3 µM (active) and 31.7 µM (active),inactive,inactive and 28.8 µM (active) and 28.3 µM (active),–,–
C=CC(=O)OCC(CC)CCCC (stereo not drawn),–,–,–,–,–,–,inactive,–,–,–
FC(F)(F)c1ccc(Cl)cc1,inactive,–,inactive,inactive,inactive,–,inactive,inactive,–,–
C=CC(=O)OCCCCCC(C)C,inactive,–,inactive,inactive,inactive,inactive,inactive,inactive,–,–
CN(C)CCC#N,inactive,–,inactive,inactive,–,inactive,inactive,inactive,–,inactive
N#CN=C(N)N,inactive,–,inactive,inactive,–,inactive,inactive,inactive,–,inactive
N#Cc1ccccn1,inactive,–,inactive,inactive,–,inactive,inactive,inactive,–,inactive
CCCCCCCCCCCCCCCCCC(=O)O,–,–,–,35.3 µM (active) and inactive,281 nM (active) and inactive,2.5 µM (active) and inactive,inactive,inactive,–,1.12 µM (active) and inactive
Cc1ccc(O)c(C)c1,inactive,–,inactive,inactive,–,70 µM (active) and 29.5 µM (active),inactive,inactive,–,–
N#Cc1cccc(C#N)c1,inactive,–,inactive,31.2 µM (active) and inactive,inactive,inactive,inactive,inactive,–,–
OCCCCO,–,–,–,–,–,–,inactive,–,–,–
CCNc1nc(Cl)nc(NC(C)C)n1,inactive,–,inactive,inactive,inactive,24.9 µM (active) and 22.4 µM (active),inactive,inactive,–,–
CNC(=O)O/N=C/C(C)(C)S(C)(=O)=O,–,–,–,inactive,–,inactive,inactive,inactive,–,inactive
CC(C)CCCCCCOC(=O)c1ccccc1C(=O)OCCCCCCC(C)C,inactive,–,inactive,inactive,–,63.2 µM (active),inactive,–,–,–
Nc1ccc(N)cc1,–,–,–,39.9 µM (active),34.7 µM (active) [middle of 4 runs],–,inactive,–,–,–
COc1cc(-c2ccc(N)c(OC)c2)ccc1N,–,–,–,40.1 µM (active) and 39.5 µM (active) and 34 µM (active),–,1.79 µM (active) [middle of 4 runs],inactive,–,–,–
Cl/C=C/Cl,inactive,–,inactive,inactive,–,inactive,inactive,inactive,–,–
